# Legend:
# [1] = target: T1, Serine/threonine-protein kinase D2 (Homo sapiens) (UniProt Q9BZL6); details: at 1 µM;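 also: mean value of PRKD2 inhibition, from the GSK PKIS screening panel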
# T1 sequence (whole entry): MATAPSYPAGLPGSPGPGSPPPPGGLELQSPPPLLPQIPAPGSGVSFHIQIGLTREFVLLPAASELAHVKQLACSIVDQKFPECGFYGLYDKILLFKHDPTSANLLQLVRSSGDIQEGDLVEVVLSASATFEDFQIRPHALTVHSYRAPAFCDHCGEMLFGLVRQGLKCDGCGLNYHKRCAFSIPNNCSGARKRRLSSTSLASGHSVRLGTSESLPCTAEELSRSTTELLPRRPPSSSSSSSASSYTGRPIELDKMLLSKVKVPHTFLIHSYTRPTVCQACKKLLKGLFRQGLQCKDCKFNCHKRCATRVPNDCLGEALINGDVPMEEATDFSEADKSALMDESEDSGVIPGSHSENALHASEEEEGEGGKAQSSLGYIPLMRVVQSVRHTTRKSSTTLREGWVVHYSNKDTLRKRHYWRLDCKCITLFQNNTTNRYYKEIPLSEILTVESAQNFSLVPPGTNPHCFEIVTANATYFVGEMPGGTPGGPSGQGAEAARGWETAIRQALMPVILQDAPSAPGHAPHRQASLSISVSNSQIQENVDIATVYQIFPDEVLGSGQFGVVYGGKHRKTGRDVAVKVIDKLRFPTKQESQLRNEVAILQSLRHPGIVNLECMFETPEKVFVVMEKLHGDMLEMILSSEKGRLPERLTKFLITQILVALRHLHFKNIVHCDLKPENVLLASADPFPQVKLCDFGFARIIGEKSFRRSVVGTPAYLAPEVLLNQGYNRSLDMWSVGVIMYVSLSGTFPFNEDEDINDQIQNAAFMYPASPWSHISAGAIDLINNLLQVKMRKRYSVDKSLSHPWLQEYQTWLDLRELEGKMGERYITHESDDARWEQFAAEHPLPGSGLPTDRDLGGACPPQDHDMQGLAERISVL
# [2] = target: T2, Serine/threonine-protein kinase D3 (Homo sapiens) (UniProt O94806); details: at 0.1 µM
# T2 sequence (whole entry): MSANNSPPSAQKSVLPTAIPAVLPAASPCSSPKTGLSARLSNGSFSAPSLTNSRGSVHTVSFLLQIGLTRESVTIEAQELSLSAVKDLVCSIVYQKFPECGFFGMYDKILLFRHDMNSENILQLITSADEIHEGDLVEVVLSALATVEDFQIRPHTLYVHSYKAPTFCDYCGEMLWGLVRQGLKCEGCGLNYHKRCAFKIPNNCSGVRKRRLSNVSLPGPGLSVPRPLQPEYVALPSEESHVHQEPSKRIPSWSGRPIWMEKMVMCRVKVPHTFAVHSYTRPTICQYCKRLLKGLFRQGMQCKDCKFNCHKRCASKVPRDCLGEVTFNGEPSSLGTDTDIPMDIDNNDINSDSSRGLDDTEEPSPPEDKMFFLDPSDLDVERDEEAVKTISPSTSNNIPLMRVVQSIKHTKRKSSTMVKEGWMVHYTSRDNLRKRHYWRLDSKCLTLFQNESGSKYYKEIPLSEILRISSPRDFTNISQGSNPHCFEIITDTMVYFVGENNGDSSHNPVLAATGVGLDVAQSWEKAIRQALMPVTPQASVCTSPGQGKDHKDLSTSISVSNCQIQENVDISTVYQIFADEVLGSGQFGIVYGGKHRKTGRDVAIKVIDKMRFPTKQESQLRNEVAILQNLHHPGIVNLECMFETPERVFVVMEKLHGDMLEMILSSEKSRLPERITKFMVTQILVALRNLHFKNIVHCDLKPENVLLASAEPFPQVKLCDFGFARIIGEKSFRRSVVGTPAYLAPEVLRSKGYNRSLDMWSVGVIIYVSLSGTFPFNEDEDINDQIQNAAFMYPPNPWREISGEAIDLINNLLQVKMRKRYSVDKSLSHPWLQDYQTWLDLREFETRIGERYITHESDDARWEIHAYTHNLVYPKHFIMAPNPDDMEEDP
# [3] = target: T2, Serine/threonine-protein kinase D3 (Homo sapiens); details: at 1 µM
# [4] = target: T3, cGMP-dependent protein kinase 1 (Homo sapiens) (UniProt Q13976); details: at 0.1 µM
# T3 sequence (whole entry): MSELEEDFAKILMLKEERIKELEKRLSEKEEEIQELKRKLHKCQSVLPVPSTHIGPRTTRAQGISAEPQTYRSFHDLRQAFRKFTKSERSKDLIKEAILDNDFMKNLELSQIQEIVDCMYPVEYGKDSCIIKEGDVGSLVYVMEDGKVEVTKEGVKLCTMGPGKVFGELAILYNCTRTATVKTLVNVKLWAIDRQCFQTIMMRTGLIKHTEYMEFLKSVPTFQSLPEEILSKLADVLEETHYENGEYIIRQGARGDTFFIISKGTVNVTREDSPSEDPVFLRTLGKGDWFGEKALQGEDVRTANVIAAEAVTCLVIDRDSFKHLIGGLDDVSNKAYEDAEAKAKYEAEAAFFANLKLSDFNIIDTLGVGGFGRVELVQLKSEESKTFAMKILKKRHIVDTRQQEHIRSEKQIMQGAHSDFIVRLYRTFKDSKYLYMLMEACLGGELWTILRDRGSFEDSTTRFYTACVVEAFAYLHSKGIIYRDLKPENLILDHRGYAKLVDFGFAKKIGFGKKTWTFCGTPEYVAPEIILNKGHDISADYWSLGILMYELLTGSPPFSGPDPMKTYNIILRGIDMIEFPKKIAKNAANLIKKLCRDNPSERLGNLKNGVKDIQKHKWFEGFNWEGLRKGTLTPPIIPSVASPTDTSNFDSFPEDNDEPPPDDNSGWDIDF
# [5] = target: T3, cGMP-dependent protein kinase 1 (Homo sapiens); details: at 1 µM
# [6] = target: T4, cGMP-dependent protein kinase 2 (Homo sapiens) (UniProt Q13237); details: at 0.1 µM
# T4 sequence (whole entry): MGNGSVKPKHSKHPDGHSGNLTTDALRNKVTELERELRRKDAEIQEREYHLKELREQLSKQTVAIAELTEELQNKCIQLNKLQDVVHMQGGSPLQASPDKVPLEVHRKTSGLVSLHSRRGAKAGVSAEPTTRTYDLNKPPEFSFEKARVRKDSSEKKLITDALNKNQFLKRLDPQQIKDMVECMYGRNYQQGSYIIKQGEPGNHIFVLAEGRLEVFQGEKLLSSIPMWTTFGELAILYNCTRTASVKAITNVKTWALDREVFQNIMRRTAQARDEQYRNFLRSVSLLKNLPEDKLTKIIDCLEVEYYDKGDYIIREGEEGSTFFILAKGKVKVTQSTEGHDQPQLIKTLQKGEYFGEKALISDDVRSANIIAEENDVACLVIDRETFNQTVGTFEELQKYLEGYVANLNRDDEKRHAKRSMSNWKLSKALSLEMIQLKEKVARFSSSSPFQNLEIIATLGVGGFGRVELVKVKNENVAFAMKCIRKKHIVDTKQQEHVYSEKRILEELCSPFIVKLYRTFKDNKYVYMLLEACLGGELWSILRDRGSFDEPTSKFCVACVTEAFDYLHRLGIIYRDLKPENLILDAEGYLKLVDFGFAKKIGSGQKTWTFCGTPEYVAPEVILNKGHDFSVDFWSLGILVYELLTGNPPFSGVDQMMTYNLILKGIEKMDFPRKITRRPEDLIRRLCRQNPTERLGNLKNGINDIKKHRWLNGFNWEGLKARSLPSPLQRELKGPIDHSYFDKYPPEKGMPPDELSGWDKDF
# [7] = target: T4, cGMP-dependent protein kinase 2 (Homo sapiens); details: at 1 µM
# [8] = target: T5, cAMP-dependent protein kinase catalytic subunit PRKX (Homo sapiens) (UniProt P51817); details: at 0.1 µM
# T5 sequence (whole entry): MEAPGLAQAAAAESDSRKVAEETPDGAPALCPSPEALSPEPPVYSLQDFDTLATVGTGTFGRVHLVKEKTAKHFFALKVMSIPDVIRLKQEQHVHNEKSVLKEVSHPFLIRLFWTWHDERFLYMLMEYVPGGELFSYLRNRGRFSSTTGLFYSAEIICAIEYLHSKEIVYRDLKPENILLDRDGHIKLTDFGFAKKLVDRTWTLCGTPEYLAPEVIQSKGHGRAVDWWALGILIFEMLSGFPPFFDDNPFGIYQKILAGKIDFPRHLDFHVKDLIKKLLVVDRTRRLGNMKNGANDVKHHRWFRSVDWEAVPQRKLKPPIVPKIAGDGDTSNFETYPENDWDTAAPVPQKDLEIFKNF
# [9] = target: T5, cAMP-dependent protein kinase catalytic subunit PRKX (Homo sapiens); details: at 1 µM
# [10] = target: Rho-associated protein kinase 1 (Homo sapiens) (UniProt Q13464); details: at 0.1 µM
# [11] = target: Rho-associated protein kinase 1 (Homo sapiens) (UniProt Q13464); details: at 1 µM
# [12] = target: Rho-associated protein kinase 2 (Homo sapiens) (UniProt O75116); details: at 0.1 µM
# [13] = target: Rho-associated protein kinase 2 (Homo sapiens) (UniProt O75116); details: at 1 µM
# [14] = target: Ribosomal protein S6 kinase alpha-1 (Homo sapiens) (UniProt Q15418); details: at 0.1 µM
# [15] = target: Ribosomal protein S6 kinase alpha-1 (Homo sapiens) (UniProt Q15418); details: at 1 µM
# [16] = target: Ribosomal protein S6 kinase alpha-3 (Homo sapiens) (UniProt P51812); details: at 0.1 µM
# [17] = target: Ribosomal protein S6 kinase alpha-3 (Homo sapiens) (UniProt P51812); details: at 1 µM
# [18] = target: Ribosomal protein S6 kinase alpha-2 (Homo sapiens) (UniProt Q15349); details: at 0.1 µM
# [19] = target: Ribosomal protein S6 kinase alpha-2 (Homo sapiens) (UniProt Q15349); details: at 1 µM
# [20] = target: Ribosomal protein S6 kinase alpha-6 (Homo sapiens) (UniProt Q9UK32); details: at 0.1 µM;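 also: reported value is the mean inhibition of RSK4, from the GSK PKIS kinase inhibitor screen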
# Chain of Rho-associated protein kinase 1 (Homo sapiens) (Q13464 2-1354 limits assumed): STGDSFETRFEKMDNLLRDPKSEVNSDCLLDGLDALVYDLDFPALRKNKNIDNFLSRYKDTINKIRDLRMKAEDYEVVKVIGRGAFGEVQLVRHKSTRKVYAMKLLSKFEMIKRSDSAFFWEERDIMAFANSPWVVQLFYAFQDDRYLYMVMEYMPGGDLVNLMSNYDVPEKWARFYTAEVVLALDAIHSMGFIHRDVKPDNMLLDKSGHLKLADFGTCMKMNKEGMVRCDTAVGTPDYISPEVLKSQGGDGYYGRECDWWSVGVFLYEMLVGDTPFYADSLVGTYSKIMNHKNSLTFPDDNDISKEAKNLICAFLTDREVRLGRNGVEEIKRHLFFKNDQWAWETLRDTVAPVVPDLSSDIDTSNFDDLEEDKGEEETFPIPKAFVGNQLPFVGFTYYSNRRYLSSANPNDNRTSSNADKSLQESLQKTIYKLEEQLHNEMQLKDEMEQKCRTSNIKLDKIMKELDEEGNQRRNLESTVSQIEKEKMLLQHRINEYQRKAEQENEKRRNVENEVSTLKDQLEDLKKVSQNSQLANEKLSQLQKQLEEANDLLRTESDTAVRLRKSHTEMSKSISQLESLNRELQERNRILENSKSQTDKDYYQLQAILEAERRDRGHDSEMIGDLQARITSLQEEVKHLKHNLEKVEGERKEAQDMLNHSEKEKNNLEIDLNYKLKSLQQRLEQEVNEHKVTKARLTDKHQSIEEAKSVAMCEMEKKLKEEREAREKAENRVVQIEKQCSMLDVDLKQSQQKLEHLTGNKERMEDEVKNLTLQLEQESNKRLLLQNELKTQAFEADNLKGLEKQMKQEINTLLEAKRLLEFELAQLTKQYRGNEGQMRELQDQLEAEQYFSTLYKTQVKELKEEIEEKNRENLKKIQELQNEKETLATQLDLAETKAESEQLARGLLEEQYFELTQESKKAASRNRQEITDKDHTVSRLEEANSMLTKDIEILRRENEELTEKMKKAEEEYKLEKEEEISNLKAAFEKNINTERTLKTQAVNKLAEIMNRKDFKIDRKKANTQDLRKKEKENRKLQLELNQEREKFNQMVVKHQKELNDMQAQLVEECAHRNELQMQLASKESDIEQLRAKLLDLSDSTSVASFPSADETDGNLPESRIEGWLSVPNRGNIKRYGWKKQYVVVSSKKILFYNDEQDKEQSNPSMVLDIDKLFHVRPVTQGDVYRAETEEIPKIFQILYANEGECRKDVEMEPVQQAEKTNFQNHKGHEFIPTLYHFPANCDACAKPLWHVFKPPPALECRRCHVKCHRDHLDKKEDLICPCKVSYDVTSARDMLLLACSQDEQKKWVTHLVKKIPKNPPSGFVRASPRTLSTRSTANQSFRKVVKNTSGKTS
# Chain of Ribosomal protein S6 kinase alpha-2 (Homo sapiens) (Q15349 whole entry): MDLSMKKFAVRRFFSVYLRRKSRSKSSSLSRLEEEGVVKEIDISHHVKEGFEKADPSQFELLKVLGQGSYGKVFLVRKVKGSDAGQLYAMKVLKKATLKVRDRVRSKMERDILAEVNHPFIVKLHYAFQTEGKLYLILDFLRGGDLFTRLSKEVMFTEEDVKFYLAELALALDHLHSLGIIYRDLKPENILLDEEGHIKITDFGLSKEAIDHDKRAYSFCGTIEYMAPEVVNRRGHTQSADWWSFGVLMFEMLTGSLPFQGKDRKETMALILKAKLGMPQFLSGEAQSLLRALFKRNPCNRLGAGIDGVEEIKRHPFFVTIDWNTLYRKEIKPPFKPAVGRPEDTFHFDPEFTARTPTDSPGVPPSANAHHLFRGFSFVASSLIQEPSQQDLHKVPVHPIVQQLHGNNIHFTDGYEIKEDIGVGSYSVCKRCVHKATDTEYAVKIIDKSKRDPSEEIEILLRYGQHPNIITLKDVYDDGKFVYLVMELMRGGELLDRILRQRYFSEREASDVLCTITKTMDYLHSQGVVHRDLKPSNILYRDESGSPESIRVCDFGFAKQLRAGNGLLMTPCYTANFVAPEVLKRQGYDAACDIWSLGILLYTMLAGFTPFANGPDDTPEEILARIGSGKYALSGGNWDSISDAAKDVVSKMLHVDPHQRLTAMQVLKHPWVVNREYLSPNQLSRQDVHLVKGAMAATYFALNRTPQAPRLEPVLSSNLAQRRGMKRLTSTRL
# Chain of Rho-associated protein kinase 2 (Homo sapiens) (O75116 whole entry, looked up): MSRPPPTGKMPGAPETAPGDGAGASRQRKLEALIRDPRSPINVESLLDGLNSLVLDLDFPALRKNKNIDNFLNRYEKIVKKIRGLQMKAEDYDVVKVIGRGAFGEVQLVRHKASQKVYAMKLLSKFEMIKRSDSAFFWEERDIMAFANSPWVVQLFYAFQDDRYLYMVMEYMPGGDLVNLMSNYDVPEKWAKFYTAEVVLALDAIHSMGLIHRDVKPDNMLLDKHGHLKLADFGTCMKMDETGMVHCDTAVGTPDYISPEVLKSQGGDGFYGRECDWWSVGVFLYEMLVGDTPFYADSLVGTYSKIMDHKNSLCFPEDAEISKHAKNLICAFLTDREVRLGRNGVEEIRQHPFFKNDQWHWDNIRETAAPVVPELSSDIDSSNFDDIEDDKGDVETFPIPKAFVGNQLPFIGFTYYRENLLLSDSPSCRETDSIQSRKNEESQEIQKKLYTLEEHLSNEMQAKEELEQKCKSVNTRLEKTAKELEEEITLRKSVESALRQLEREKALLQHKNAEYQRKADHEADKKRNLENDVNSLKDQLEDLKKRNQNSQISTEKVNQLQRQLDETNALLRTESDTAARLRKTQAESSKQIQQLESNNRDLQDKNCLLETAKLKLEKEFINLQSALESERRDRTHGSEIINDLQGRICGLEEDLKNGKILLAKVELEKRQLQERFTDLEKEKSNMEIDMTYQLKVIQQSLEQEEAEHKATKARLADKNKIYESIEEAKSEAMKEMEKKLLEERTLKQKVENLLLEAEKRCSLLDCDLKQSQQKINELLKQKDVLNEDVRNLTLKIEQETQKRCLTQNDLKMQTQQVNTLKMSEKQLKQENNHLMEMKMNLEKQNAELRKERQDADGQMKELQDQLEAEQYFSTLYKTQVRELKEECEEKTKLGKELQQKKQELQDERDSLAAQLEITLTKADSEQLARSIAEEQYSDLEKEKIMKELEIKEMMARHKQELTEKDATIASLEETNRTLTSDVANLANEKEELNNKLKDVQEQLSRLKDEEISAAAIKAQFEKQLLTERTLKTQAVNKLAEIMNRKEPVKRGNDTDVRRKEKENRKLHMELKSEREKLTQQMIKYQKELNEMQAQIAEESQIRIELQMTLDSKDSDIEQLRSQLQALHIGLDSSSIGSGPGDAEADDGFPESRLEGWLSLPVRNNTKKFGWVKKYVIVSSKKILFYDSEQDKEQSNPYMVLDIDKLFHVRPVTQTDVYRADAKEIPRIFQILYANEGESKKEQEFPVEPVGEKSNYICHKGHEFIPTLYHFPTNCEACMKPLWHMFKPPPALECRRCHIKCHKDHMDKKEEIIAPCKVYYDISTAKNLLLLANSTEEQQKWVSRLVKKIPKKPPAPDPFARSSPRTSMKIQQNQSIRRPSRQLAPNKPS
# Chain of Ribosomal protein S6 kinase alpha-3 (Homo sapiens) (P51812 whole entry): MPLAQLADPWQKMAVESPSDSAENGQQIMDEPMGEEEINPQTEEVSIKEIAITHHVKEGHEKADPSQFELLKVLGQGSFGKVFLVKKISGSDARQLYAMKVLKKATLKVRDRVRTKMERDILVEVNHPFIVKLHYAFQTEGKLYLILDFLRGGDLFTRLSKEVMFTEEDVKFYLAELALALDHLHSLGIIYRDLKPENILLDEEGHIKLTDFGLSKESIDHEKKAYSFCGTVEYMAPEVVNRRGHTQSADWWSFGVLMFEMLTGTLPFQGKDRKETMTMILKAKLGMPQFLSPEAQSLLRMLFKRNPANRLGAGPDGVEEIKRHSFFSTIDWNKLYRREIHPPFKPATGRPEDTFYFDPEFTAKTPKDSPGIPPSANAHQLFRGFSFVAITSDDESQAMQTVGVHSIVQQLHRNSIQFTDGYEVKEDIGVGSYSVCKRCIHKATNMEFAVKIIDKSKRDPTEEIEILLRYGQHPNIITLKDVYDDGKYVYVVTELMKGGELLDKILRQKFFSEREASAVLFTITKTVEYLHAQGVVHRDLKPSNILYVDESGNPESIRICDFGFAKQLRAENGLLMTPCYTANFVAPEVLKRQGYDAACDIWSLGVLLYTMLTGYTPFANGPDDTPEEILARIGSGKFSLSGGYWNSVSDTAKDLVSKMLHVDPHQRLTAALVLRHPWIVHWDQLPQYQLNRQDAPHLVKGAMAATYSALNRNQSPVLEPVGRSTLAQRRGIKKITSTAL
# Chain of Ribosomal protein S6 kinase alpha-1 (Homo sapiens) (Q15418 whole entry): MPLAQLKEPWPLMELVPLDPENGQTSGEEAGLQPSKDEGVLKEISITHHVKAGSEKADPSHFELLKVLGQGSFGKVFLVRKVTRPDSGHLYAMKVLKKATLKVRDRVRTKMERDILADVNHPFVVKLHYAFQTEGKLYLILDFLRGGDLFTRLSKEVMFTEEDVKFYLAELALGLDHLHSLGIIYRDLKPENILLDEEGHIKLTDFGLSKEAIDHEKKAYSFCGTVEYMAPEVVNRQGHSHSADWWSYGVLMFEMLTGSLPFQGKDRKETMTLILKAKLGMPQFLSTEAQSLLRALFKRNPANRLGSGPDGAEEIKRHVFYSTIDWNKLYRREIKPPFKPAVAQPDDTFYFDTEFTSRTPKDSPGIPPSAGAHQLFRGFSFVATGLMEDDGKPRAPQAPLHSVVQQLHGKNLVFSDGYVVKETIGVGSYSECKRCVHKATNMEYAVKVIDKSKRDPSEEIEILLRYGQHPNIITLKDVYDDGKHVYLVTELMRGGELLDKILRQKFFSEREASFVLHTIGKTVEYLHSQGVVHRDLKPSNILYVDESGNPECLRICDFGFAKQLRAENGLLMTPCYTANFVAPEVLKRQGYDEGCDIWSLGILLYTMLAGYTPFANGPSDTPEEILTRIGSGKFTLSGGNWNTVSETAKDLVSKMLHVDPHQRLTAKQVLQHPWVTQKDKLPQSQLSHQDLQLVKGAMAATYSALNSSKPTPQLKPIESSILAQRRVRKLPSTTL
smiles,measurement,setting,value
O=S(=O)(CCOCc1ccc(-c2ccc3ncnc(Nc4ccc(OCc5cccc(F)c5)c(Cl)c4)c3c2)o1)c1ccccc1,inhibition,[1],2.14%
same,inhibition,[2],1.07%
same,inhibition,[3],1.96%
same,inhibition,[4],1.36%
same,inhibition,[5],2.37%
same,inhibition,[6],1.18%
same,inhibition,[7],2.63%
same,inhibition,[8],1.21%
same,inhibition,[9],1.09%
same,inhibition,[10],1.34%
same,inhibition,[11],3.68%
same,inhibition,[12],1.09%
same,inhibition,[13],6.38%
same,inhibition,[14],-1.65%
same,inhibition,[15],1.43%
same,inhibition,[16],-0.82%
same,inhibition,[17],1.23%
same,inhibition,[18],-0.87%
same,inhibition,[19],1.09%
same,inhibition,[20],-1.59%
Cc1cc(Cl)cc2c1NC(=O)C2=NNc1ccc(S(N)(=O)=O)cc1,inhibition,[1],2.34%
same,inhibition,[2],2.25%
same,inhibition,[3],1.81%
same,inhibition,[4],1.17%
same,inhibition,[5],3.27%
same,inhibition,[6],2.01%
same,inhibition,[7],2%
same,inhibition,[8],1.43%
same,inhibition,[9],3.22%
same,inhibition,[10],0.02%
same,inhibition,[11],0.46%
same,inhibition,[12],2.77%
same,inhibition,[13],4.97%
same,inhibition,[14],2.28%
same,inhibition,[15],4.19%
same,inhibition,[16],1.6%
same,inhibition,[17],3.02%
same,inhibition,[18],2.57%
same,inhibition,[19],1.19%
same,inhibition,[20],0.74%
COc1cccc(-n2nc(C)c3c(N/N=C(\C)c4ccncc4)ncnc32)c1,inhibition,[1],-1.17%
same,inhibition,[2],-0.64%
same,inhibition,[3],0.59%
same,inhibition,[4],0.03%
same,inhibition,[5],0.55%
same,inhibition,[6],0.35%
same,inhibition,[7],-0.19%
same,inhibition,[8],-0.2%
same,inhibition,[9],-1.17%
same,inhibition,[10],-1.53%
same,inhibition,[11],-1.87%
same,inhibition,[12],-0.57%
same,inhibition,[13],-1.33%
same,inhibition,[14],-1.25%
same,inhibition,[15],-0.11%
same,inhibition,[16],0.34%
same,inhibition,[17],1.55%
same,inhibition,[18],1.45%
same,inhibition,[19],0.23%
same,inhibition,[20],-0.47%
CC(C)c1ccc(Nc2nccc(-c3cnn4ncccc34)n2)cc1,inhibition,[1],15.6%
same,inhibition,[2],2.22%
same,inhibition,[3],15.6%
same,inhibition,[4],0.59%
same,inhibition,[5],4.3%
same,inhibition,[6],1.01%
same,inhibition,[7],3.05%
same,inhibition,[8],0.91%
same,inhibition,[9],1.43%
same,inhibition,[10],0.36%
same,inhibition,[11],10.9%
same,inhibition,[12],5.29%
same,inhibition,[13],24.7%
same,inhibition,[14],0.96%
same,inhibition,[15],3.69%
same,inhibition,[16],-0.01%
same,inhibition,[17],2.08%
same,inhibition,[18],0.12%
same,inhibition,[19],2.76%
same,inhibition,[20],-0.42%
OCc1ccc(-c2nc(-c3ccccn3)c(-c3ccc4c(c3)OCO4)[nH]2)cc1,inhibition,[1],9.51%
same,inhibition,[2],5.74%
same,inhibition,[3],8.28%
same,inhibition,[4],1.9%
same,inhibition,[5],2.98%
same,inhibition,[6],2.69%
same,inhibition,[7],3.26%
same,inhibition,[8],1.55%
same,inhibition,[9],0.61%
same,inhibition,[10],1.43%
same,inhibition,[11],2.25%
same,inhibition,[12],3.74%
same,inhibition,[13],1.44%
same,inhibition,[14],1.38%
same,inhibition,[15],0.67%
same,inhibition,[16],0.79%
same,inhibition,[17],0.24%
same,inhibition,[18],2.72%
same,inhibition,[19],3.66%
same,inhibition,[20],1.53%
CCS(=O)(=O)c1ccc(OC)c(Nc2nccc(N(C)c3ccc4c(C)n[nH]c4c3)n2)c1,inhibition,[1],3.25%
same,inhibition,[2],4.79%
same,inhibition,[3],4.86%
same,inhibition,[4],4.43%
same,inhibition,[5],2.44%
same,inhibition,[6],2.68%
same,inhibition,[7],3.13%
same,inhibition,[8],2.11%
same,inhibition,[9],2.47%
same,inhibition,[10],1.77%
same,inhibition,[11],2.51%
same,inhibition,[12],2.12%
same,inhibition,[13],4.04%
same,inhibition,[14],-0.57%
same,inhibition,[15],3.78%
same,inhibition,[16],-0.28%
same,inhibition,[17],0.94%
same,inhibition,[18],-0.47%
same,inhibition,[19],1.56%
same,inhibition,[20],-1.99%
ON=C1CCc2cc(-c3nc(C4CCNCC4)[nH]c3-c3ccncc3)ccc21,inhibition,[1],9.97%
same,inhibition,[2],1.39%
same,inhibition,[3],8.68%
same,inhibition,[4],-0.33%
same,inhibition,[5],1.76%
same,inhibition,[6],0.54%
same,inhibition,[7],2.55%
same,inhibition,[8],-0.73%
same,inhibition,[9],-2.69%
same,inhibition,[10],0.17%
same,inhibition,[11],0.82%
same,inhibition,[12],-1.08%
same,inhibition,[13],-0.29%
same,inhibition,[14],-1.46%
same,inhibition,[15],-1.99%
same,inhibition,[16],-1%
same,inhibition,[17],-0.39%
same,inhibition,[18],0.31%
same,inhibition,[19],1.01%
same,inhibition,[20],0.13%
